Results published in paper PMC12864922, “TDP-43 directly inhibits mRNA accumulation in neurites through modulation of mRNA stability”.
Whole data set: some 9,900 sequences, median “r (bound/input frequency ratio)” near 0.7, cut for the highest 2% near 6.5. The list comes from a sample in which the highest values are over-represented; it also holds similar and randomly drawn sequences.

B1: ENSMUSG00000061578.134|Ksr2|58:63;126:130;148:163;199:203 (ssRNA)
RNA: GGGAGUUCUACAGUCCGACGAUCGCUUCGAUAUCCGCAUGCUAAUGGCUUCCCCCAAAGUCCCGAGUCCUGAGAACCGGGGCUGUGGCAAGAGAGUUCUGCACACAUCUCUCUGUGGGGCUAGCAAUGCCGGGGUUAAGUUCUCCCUCGGUGAUGGAGACGGUCCUGGCAUACCAUGAUGGGUUACAUGGCACACACACACACACAAACUGUUUACAAUGGUCUCCCUGCCUCUCACGGGCACACAUCCAGGAGAAUGCACAUAGAGAGGUUCUGUGGUCUCUGCUGUCGCCUGGUGCUGAAUCUCUUGCGGUCGCACUAGUGUGGAAUUCUCGGGUGUCAAGG
B2: ENSMUSG00000029636.224|Wasf3|112:116;205:212 (ssRNA)
RNA: GGGAGUUCUACAGUCCGACGAUCGCUUCGAUAUCCGCAUGCUAUUGCAGAGGGACCAGGACACUGCCUUCCCUUAGGUGCAUUAUUUACGUGGCCUGCAGCUCUUAAUAUCUCUCACUGUUUAUGAAAAGAAAGAUUCAGAUCCGGGGUGACAUACACACAGUUGACAGGGAAUGCCUGUGGGAUAAUUAAAAAUGGUUUUUGCUCAUGAGUUUGGGAUGUCACCCAGCCGCCCACAUCGCCUGCUAACACACACGACGCCUGUCCGCUUGGCCAGCUAUCCUGUAACACCUGCCAGUAGUAGCUCUUGCGGUCGCACUAGUGUGGAAUUCUCGGGUGUCAAGG
B3: ENSMUSG00000031028.392|Tub (ssRNA)
RNA: GGGAGUUCUACAGUCCGACGAUCGCUUCGAUAUCCGCAUGCUAAGCUCCUGGUGAUAAUGCCUUUUCUUGACCACUGGCGCUGUGAACACAGGCUAAUGGACUUCAGAUACCAGGGCCCCGGGAUCACCUGGGUUAGCCUCUCCCACAGGAAGAUCCCUUACCCCUCAUCCCCUCUUCUUUUUGGUCCUUGGCUGGGUAGCAAAUUGGUGAGAAGAGCAGCCUAGUCUGUAAGAGUGCAGGGCAGCUGGAACCUUAGGCAGCUCCUCUGUAUGCUACCGGCUCCACACCCUAACACUCUCCACCUCUUGCGGUCGCACUAGUGUGGAAUUCUCGGGUGUCAAGG
B4: ENSMUSG00000029028.200|Lrrc47 (ssRNA)
RNA: GGGAGUUCUACAGUCCGACGAUCGCUUCGAUAUCCGCAUGCUAUGUACCAGCACACAGCUGCCAUCCCUCGAGCCACAGUGCCUGGUCCUAAGGACCCAGCAGCUGCACAGAGGACUUGGUGGCCCCGUGCCUUGCCAUCUGGCUGAGAAGAGAACCAGACCCUCAGCCUUCCCCCUCGACACCUUCUCGUUGGUGACCUCUGACCUUAAAGGACCAUUUCUACCUUCUGUAAAAGAACACCUGUUUGGGGUUGCGUGCGGCUUUCAUCCUAAGGCCGUGCGAGAGCCGUUAGCUGUCAGAACCUCUUGCGGUCGCACUAGUGUGGAAUUCUCGGGUGUCAAGG
B5: ENSMUSG00000061578.980|Ksr2 (ssRNA)
RNA: GGGAGUUCUACAGUCCGACGAUCGCUUCGAUAUCCGCAUGCUAAUCCAUGACUCAGAAUUUUCCAGAGACCCAAUCCCUCGGGGUCCACUUAGUGAUGGGACCAUACAAGAGUUUAUUUCCAAUUAGAGAAUUGGGUCAACUGGGAAAGGCUUCUUUCCUGGUAACCCUGCUACUGAUACUAUGUUGAAACAGGAAUCGACUCUAACUGCUUUUUGGCCUCUUCCCUGCACGGGAGUCUCAAAAUCAAGUUUUUACCCAGUGGCCUCUGGGAUCCACUCUCUCUACUCCUGAACUCUUAAAACCUCUUGCGGUCGCACUAGUGUGGAAUUCUCGGGUGUCAAGG
B6: ENSMUSG00000061578.705|Ksr2 (ssRNA)
RNA: GGGAGUUCUACAGUCCGACGAUCGCUUCGAUAUCCGCAUGCUAUUGAGGUGCCUUCCUGUAGUCUCUUGUGUCAUCUUCUUCUAAGACCACUAAUAACACCGCCUUUCUCCUUGAUCCGGGCCUCAGACCUCUUCAGAGAUUCUUUCUCUGAAUGUACGUGGGGGACUCCAACAGAUGUUGGGAGAAGACUCAAUAUGAGCAUACGGGGUCAUUGUUCAAUCCUGUAUCAAGACCUUGGAGUUGUCUAAGGCUGUGGGUUUUAAAUACCUGCUGCAGGCCUCCCAUCUCUGGCUCUUUGUUUCCUCUUGCGGUCGCACUAGUGUGGAAUUCUCGGGUGUCAAGG
B7: ENSMUSG00000058297.34|Spock2|47:51;55:68;77:88;102:108;117:126;132:157 (ssRNA)
RNA: GGGAGUUCUACAGUCCGACGAUCGCUUCGAUAUCCGCAUGCUAGAAGUCAGUGCGGAGGACCCUGGCUCCAGUGGGGGAGGACUGGGGACACACGCUACACACAUACACACAUAUGAGAACACACACAUACAUGUGAGAUGUGACACACACAUGUGAGAACACACAUACUGAGAACACACACACACACACACACACACACAUGUGAGUCACCCAAAGGUCCCUAUGUUAUUGAUUUUCAAAUGCACACUUUCACACACAAGGAUACACUAACAGACCAAAAUCAAUGAGAUGUCCCUGAUCCUCUCUUGCGGUCGCACUAGUGUGGAAUUCUCGGGUGUCAAGG
B8: ENSMUSG00000058297.32|Spock2|59:63;67:80;89:100;114:120;129:138;144:169 (ssRNA)
RNA: GGGAGUUCUACAGUCCGACGAUCGCUUCGAUAUCCGCAUGCUACAAAUGGAUCCGGAAGUCAGUGCGGAGGACCCUGGCUCCAGUGGGGGAGGACUGGGGACACACGCUACACACAUACACACAUAUGAGAACACACACAUACAUGUGAGAUGUGACACACACAUGUGAGAACACACAUACUGAGAACACACACACACACACACACACACACAUGUGAGUCACCCAAAGGUCCCUAUGUUAUUGAUUUUCAAAUGCACACUUUCACACACAAGGAUACACUAACAGACCAAAAUCAAUGAGAUCUCUUGCGGUCGCACUAGUGUGGAAUUCUCGGGUGUCAAGG
B9: ENSMUSG00000058297.33|Spock2|53:57;61:74;83:94;108:114;123:132;138:163 (ssRNA)
RNA: GGGAGUUCUACAGUCCGACGAUCGCUUCGAUAUCCGCAUGCUAGAUCCGGAAGUCAGUGCGGAGGACCCUGGCUCCAGUGGGGGAGGACUGGGGACACACGCUACACACAUACACACAUAUGAGAACACACACAUACAUGUGAGAUGUGACACACACAUGUGAGAACACACAUACUGAGAACACACACACACACACACACACACACAUGUGAGUCACCCAAAGGUCCCUAUGUUAUUGAUUUUCAAAUGCACACUUUCACACACAAGGAUACACUAACAGACCAAAAUCAAUGAGAUGUCCCUCUCUUGCGGUCGCACUAGUGUGGAAUUCUCGGGUGUCAAGG
B10: ENSMUSG00000058297.42|Spock2 (ssRNA)
RNA: GGGAGUUCUACAGUCCGACGAUCGCUUCGAUAUCCGCAUGCUAGUGGCUUGUGUGUAUGUGUGAUAUGAGAUGUGUGUGUAUGAUGUGAGAUGUGAGUGUGUGAUGUGAGAUGUGUGUAUGUGAGAUGUGUGUGUGUGUGUGUGUGUGUGUGAUGUGAGUCACCCAAAGGUCCCUAUGUUAUUGAUUUUCAAAUGCACACUUUCACACACAAGGAUACACUAACAGACCAAAAUCAAUGAGAUGUCCCUGAUCCUGCCCCUCAGCCCAACACCUGGAAUCCCUGCCCUGCCUAAUCAGCCCUACUCUUGCGGUCGCACUAGUGUGGAAUUCUCGGGUGUCAAGG
B11: ENSMUSG00000058297.34|Spock2 (ssRNA)
RNA: GGGAGUUCUACAGUCCGACGAUCGCUUCGAUAUCCGCAUGCUAGAAGUCAGUGCGGAGGACCCUGGCUCCAGUGGGGGAGGACUGGGGAGUGUGGCUUGUGUGUAUGUGUGAUAUGAGAUGUGUGUGUAUGAUGUGAGAUGUGAGUGUGUGAUGUGAGAUGUGUGUAUGUGAGAUGUGUGUGUGUGUGUGUGUGUGUGUGAUGUGAGUCACCCAAAGGUCCCUAUGUUAUUGAUUUUCAAAUGCACACUUUCACACACAAGGAUACACUAACAGACCAAAAUCAAUGAGAUGUCCCUGAUCCUCUCUUGCGGUCGCACUAGUGUGGAAUUCUCGGGUGUCAAGG
B12: ENSMUSG00000058297.32|Spock2 (ssRNA)
RNA: GGGAGUUCUACAGUCCGACGAUCGCUUCGAUAUCCGCAUGCUACAAAUGGAUCCGGAAGUCAGUGCGGAGGACCCUGGCUCCAGUGGGGGAGGACUGGGGAGUGUGGCUUGUGUGUAUGUGUGAUAUGAGAUGUGUGUGUAUGAUGUGAGAUGUGAGUGUGUGAUGUGAGAUGUGUGUAUGUGAGAUGUGUGUGUGUGUGUGUGUGUGUGUGAUGUGAGUCACCCAAAGGUCCCUAUGUUAUUGAUUUUCAAAUGCACACUUUCACACACAAGGAUACACUAACAGACCAAAAUCAAUGAGAUCUCUUGCGGUCGCACUAGUGUGGAAUUCUCGGGUGUCAAGG
B13: ENSMUSG00000058297.36|Spock2 (ssRNA)
RNA: GGGAGUUCUACAGUCCGACGAUCGCUUCGAUAUCCGCAUGCUAGAGGACCCUGGCUCCAGUGGGGGAGGACUGGGGAGUGUGGCUUGUGUGUAUGUGUGAUAUGAGAUGUGUGUGUAUGAUGUGAGAUGUGAGUGUGUGAUGUGAGAUGUGUGUAUGUGAGAUGUGUGUGUGUGUGUGUGUGUGUGUGAUGUGAGUCACCCAAAGGUCCCUAUGUUAUUGAUUUUCAAAUGCACACUUUCACACACAAGGAUACACUAACAGACCAAAAUCAAUGAGAUGUCCCUGAUCCUGCCCCUCAGCCCCUCUUGCGGUCGCACUAGUGUGGAAUUCUCGGGUGUCAAGG
B14: ENSMUSG00000058297.35|Spock2 (ssRNA)
RNA: GGGAGUUCUACAGUCCGACGAUCGCUUCGAUAUCCGCAUGCUAAGUGCGGAGGACCCUGGCUCCAGUGGGGGAGGACUGGGGAGUGUGGCUUGUGUGUAUGUGUGAUAUGAGAUGUGUGUGUAUGAUGUGAGAUGUGAGUGUGUGAUGUGAGAUGUGUGUAUGUGAGAUGUGUGUGUGUGUGUGUGUGUGUGUGAUGUGAGUCACCCAAAGGUCCCUAUGUUAUUGAUUUUCAAAUGCACACUUUCACACACAAGGAUACACUAACAGACCAAAAUCAAUGAGAUGUCCCUGAUCCUGCCCCUCUCUUGCGGUCGCACUAGUGUGGAAUUCUCGGGUGUCAAGG
B15: ENSMUSG00000058297.33|Spock2 (ssRNA)
RNA: GGGAGUUCUACAGUCCGACGAUCGCUUCGAUAUCCGCAUGCUAGAUCCGGAAGUCAGUGCGGAGGACCCUGGCUCCAGUGGGGGAGGACUGGGGAGUGUGGCUUGUGUGUAUGUGUGAUAUGAGAUGUGUGUGUAUGAUGUGAGAUGUGAGUGUGUGAUGUGAGAUGUGUGUAUGUGAGAUGUGUGUGUGUGUGUGUGUGUGUGUGAUGUGAGUCACCCAAAGGUCCCUAUGUUAUUGAUUUUCAAAUGCACACUUUCACACACAAGGAUACACUAACAGACCAAAAUCAAUGAGAUGUCCCUCUCUUGCGGUCGCACUAGUGUGGAAUUCUCGGGUGUCAAGG

Target: TDP-43 (Homo sapiens, UniProt Q13148 1-414)
Assay: RNA Bind-n-Seq with designed 260-mer pool; 25 mM Tris-HCl, 150 mM KCl, 3 mM MgCl2, BSA (printed 500 mg/mL), 20 units/mL SUPERase IN; pH not stated; 500 nM RNA pool, 1 h, 4 C; TDP-43 5, 50, 500 nM; high values mean tight binding
Conditions: protein: recombinant; tags: SBP (GST cleaved off with PreScission; pGEX-GST-SBP)
Outline: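 The incubation lasted 1 h at 4 °C and used 500 nM of an in vitro-transcribed 260-nt 3′ UTR oligo pool with recombinant SBP-tagged TDP-43 at 5, 50 or 500 nM immobilized on streptavidin beads. It took place in 25 mM Tris-HCl, 150 mM KCl, 3 mM MgCl2, BSA and SUPERase IN. Bound RNA was washed, eluted with biotin, converted to cDNA, PCR-amplified and sequenced to give R, each oligo's normalized abundance in the bound sample divided by that in input. Two independent protein batches provided the duplicates.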

Sequence of TDP-43 (Q13148 whole entry): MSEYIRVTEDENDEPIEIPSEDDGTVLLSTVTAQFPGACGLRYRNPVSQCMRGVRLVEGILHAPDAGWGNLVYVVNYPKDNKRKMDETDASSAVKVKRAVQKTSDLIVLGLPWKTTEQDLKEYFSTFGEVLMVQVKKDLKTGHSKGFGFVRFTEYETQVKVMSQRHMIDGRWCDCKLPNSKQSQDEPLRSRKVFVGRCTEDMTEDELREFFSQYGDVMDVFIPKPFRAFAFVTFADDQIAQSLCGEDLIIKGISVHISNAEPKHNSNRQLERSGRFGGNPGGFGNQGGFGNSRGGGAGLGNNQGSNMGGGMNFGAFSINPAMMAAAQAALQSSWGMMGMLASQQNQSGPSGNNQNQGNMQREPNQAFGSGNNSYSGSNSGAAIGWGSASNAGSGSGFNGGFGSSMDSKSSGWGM

Binder | binding signal
B1 | 1.51 R (bound/input frequency ratio)
B2 | 1.64 R (bound/input frequency ratio)
B3 | 0.459 R (bound/input frequency ratio)
B4 | 0.283 R (bound/input frequency ratio)
B5 | 0.19 R (bound/input frequency ratio)
B6 | 0.309 R (bound/input frequency ratio)
B7 | 2.69 R (bound/input frequency ratio)
B8 | 3.96 R (bound/input frequency ratio)
B9 | 2.93 R (bound/input frequency ratio)
B10 | 5.18 R (bound/input frequency ratio)
B11 | 8.82 R (bound/input frequency ratio)
B12 | 7.46 R (bound/input frequency ratio)
B13 | 5.98 R (bound/input frequency ratio)
B14 | 8.03 R (bound/input frequency ratio)
B15 | 8.02 R (bound/input frequency ratio)
